Bioassay records from PubChem.
The entries come from a sample that favours hits as a whole.
RE007 growth inh: less growth of the S. pombe RE007 Vpr strain. Potency, µM (top dose mostly 92.2 µM), actives largely listed as inhibitors. actives 0.21% (n = 360,000). AID 651644. S. pombe RE007 Vpr strain, BacTiter-Glo ATP luminescence, 24 h; active means well fitted falling curve with a large enough effect; inconclusive means small, poorly fitted or top-dose-only effect; inactive means no such curve, though single readings can be large or run the other way; further: nearly all actives have a fitted effect of over 50% in size
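Fission yeast RE007 carrying one integrated HIV-1 vpr copy, seeded at OD 0.01 in PMG+AL medium with 23 nL pinned compound. Grown 24 h at 30 degrees; viability read by BacTiter-Glo luminescence after 5 min.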
Cycloheximide cs: counter-screen for Shiga toxin inhibitors: cycloheximide protein synthesis inhibition. cell reporter, cycloheximide protein synthesis inhibition counterscreen. max response, %. actives 12% (n = 300,000); in the data active means max response mostly above about 13%, no sharp cut-off; inactive means mostly below about 14%; further: read at 38.3 µM for the half of the compounds with a filed dose
Shiga toxin inh: blocks Shiga toxin action in Vero cells | Vero cells, Shiga toxin protein synthesis inhibition reporter | actives 9.2% (n = 290,000) | inhibition, % at 38.7 µM | AID 2315; in the data active means inhibition mostly above about 28%, no sharp cut-off; inactive means mostly below about 43%
Giardia FBPA inh: inhibitors of Giardia lamblia fructose-1,6-bisphosphate aldolase; A8B2U2; purified Giardia FBPA; Potency, µM (doses to about 59.6 µM), usual class: inhibitors; actives 0.71% (n = 290,000); further: nearly all actives have a fitted effect of over 55% in size
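Giardia FBPA (40 nM reagent) was preincubated 10 min at RT with compound (up to 57.5 uM final), then substrate plus GAPDH/TPI/NAD/arsenate coupling system with diaphorase/resazurin was added; resorufin fluorescence (525/598 nm) was read after 20 min.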
Tb PYK inh: inhibitors of Trypanosoma brucei pyruvate kinase. Q57TT1. Potency, µM (series often up to 76.8 µM), usual class: inhibitors. TbPYK enzyme, Kinase-Glo Plus ATP luminescence, 45 min. AID 624173. actives 0.12% (n = 410,000); further: nearly all actives have a fitted effect of over 50% in size
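Assay buffer: 50 mM TEA pH 7.2, 100 mM KCl, 10 mM MgCl2, 0.05% BSA, 0.01% Tween-20. Pyruvate kinase from T. brucei plus substrate met compound, then ADP (130 uM final). Luminescence was read post 45 min RT.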
LmPK inh: LmPK (Leishmania mexicana) enzyme inhibition. purified LmPK, Kinase-Glo ATP luminescence, 1 h. Potency, µM (titrated, usually from 57.5 µM), most hits filed as inhibitors. actives 0.37% (n = 290,000)
Target sequence (Q27686 whole entry, looked up): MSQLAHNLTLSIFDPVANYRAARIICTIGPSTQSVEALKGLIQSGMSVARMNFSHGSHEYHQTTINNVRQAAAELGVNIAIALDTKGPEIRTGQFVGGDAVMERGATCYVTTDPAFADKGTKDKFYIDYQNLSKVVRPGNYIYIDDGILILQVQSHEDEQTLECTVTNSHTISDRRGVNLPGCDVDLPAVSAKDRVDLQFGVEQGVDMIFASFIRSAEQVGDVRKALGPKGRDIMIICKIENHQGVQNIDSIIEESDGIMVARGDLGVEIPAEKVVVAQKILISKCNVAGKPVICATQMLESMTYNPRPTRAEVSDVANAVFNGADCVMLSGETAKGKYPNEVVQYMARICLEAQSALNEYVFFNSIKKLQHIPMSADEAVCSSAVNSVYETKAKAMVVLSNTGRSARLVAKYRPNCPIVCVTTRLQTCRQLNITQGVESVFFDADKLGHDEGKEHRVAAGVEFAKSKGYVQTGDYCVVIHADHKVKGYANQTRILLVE
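0.1 nM LmPK, 0.5 mM PEP, 0.1 mM ADP; 50 mM imidazole pH 7.2, 7 mM MgCl2, 50 mM KCl; 1 h RT. Kinase-Glo luminescence readout, normalized to no-enzyme (full inhibition) and uninhibited wells.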
Each line names hits and unclear results; the compound was inactive in the other large screens. Unless noted, the call rests on the fitted dose curve; in most records, active means well fitted curve in the direction sought with a large enough effect; inconclusive means small, poorly fitted or top-dose-only effect, or another doubt; inactive means no such curve, though single readings can be large; an effect the other way counts as inactive or inconclusive.

O=C(O)c1nn(CCSc2ccccc2F)c(=O)c2ccccc12	Cycloheximide cs 22.6
COc1cc2ccccc2cc1C(=O)Nc1ccc(Br)cn1	Cycloheximide cs 25.0
COc1ccc(-c2cc(C(=O)NC3=NCCS3)c3ccccc3n2)cc1OC	Cycloheximide cs 26.8
CCCCc1ccc(-c2ccc(C)cc2O)nc1	Cycloheximide cs 24.8, Shiga toxin inh 58.3
Cc1ccc(C)c(N2CCN(Cc3csc(C)c3)CC2)c1	none (no result: RE007 growth inh, Cycloheximide cs, Shiga toxin inh, Giardia FBPA inh, LmPK inh)
COc1ccc(/C=C(/C#N)C(=O)Nc2ccccc2C)cc1C(=O)O	none
Cc1ccc(Nc2c(F)cccc2Cl)c(CC(=O)O)c1	none (no result: RE007 growth inh, Cycloheximide cs, Shiga toxin inh, Giardia FBPA inh, LmPK inh)
CC(=O)Nc1ccc(NC(=O)CSc2nc3ccccc3nc2N2CCC(C)CC2)cc1	Cycloheximide cs 18.8
Cc1cccc2cc(-c3nc4c(C)cccn4c3NCc3ccco3)c(=O)[nH]c12	none
Cc1ccc2c(c1)C(=O)[C@@]1(O)CCN(c3ccccc3)C1=N2	none (no result: RE007 growth inh, Cycloheximide cs, Shiga toxin inh, LmPK inh)
O=[N+]([O-])c1cccc(NC(=S)NCCc2ccccc2)c1	Cycloheximide cs 39.4, Shiga toxin inh 60.2
CC1CCN(C(=S)NC(=O)c2ccc(C(C)(C)C)cc2)CC1	none
CCCCOc1ccc(CNC(=O)c2cnc3sc(N4CCOCC4)nn3c2=O)cc1	none (no result: RE007 growth inh, Cycloheximide cs, Shiga toxin inh, Giardia FBPA inh, LmPK inh)
CSc1nc2ccc(Br)cc2[nH]1	none
O=C(O)c1ccc2c(c1)C(=O)N(CCc1ccc(O)cc1)C2=O	none (no result: RE007 growth inh, Tb PYK inh, LmPK inh)
COc1ccc(S(=O)(=O)Nc2nnc(Cc3ccc(OC)c(OC)c3)s2)cc1	Cycloheximide cs 9.2, Giardia FBPA inh inconclusive
COc1cc(OC)c2c(c1Cl)O[C@@]1(C2=O)[C@H](C)CC(=O)C[C@@H]1OC	none (no result: RE007 growth inh, Cycloheximide cs, Shiga toxin inh, Tb PYK inh, LmPK inh)
O=c1c2ccccc2nnn1CSc1nc2ccccc2[nH]1	Cycloheximide cs 42.6, Shiga toxin inh 76.5
COc1ccc(-c2cc(C(=O)NC3CCCC3)c3ccccc3n2)cc1OC	none (no result: Cycloheximide cs, Shiga toxin inh, Giardia FBPA inh, LmPK inh)
Oc1ccc(O)c(C=NNC(=S)NC2CC3CC2C2C=CCC32)c1 (stereo unspecified)	none (no result: Cycloheximide cs, Shiga toxin inh, Giardia FBPA inh, LmPK inh)
CCc1nnc(NC(=O)c2ccc(OC)cc2)s1	Cycloheximide cs 28.2, Shiga toxin inh 93.1
O=C(NCC(Cl)c1ccc2ccccc2c1)c1c(F)cccc1F (stereo unspecified)	Cycloheximide cs 33.3
Cc1ccc2[nH]c(=O)c(-c3nc4cc(C)ccn4c3NCc3ccco3)cc2c1	Cycloheximide cs 23.9
Cc1ccc(C)n1-n1cnc2sc3c(c2c1=O)CCC3	none
Cc1cccc(NC(=O)/C(C#N)=C/c2ccc[nH]2)c1C	Cycloheximide cs 24.2
Cc1cc2n(n1)CCCN2C(=O)Nc1cccc(C)c1C	none (no result: RE007 growth inh, Cycloheximide cs, Shiga toxin inh, Giardia FBPA inh, LmPK inh)
COc1ccccc1NC(=O)C1CCN(S(=O)(=O)c2ccc3[nH]c4c(c3c2)CCCCC4)CC1	none (no result: RE007 growth inh, Cycloheximide cs, Shiga toxin inh, Giardia FBPA inh, LmPK inh)
N#C/C(=C\c1ccc[nH]1)C(=O)NC1CC1	none
S=C(NCc1ccc(Cl)cc1)Nc1ccccc1Cl	none
CCCCN(CC)C(=O)c1ccc(Cl)c(Cl)c1	Cycloheximide cs 14.4
O=c1c2ccccc2nnn1CSc1ncnc2ccccc12	none
CC(C)(Cc1ccc(O)cc1)NC(=O)SCc1ccccc1	none
CC(C)Sc1nc2ccc(Br)cc2[nH]1	Cycloheximide cs 36.3, Shiga toxin inh 88.2
S=C(NCCc1ccccc1)Nc1ccc(Nc2ccccc2)cc1	none
Cc1ccc(SCn2nnc3ccccc3c2=O)c(C)c1	Cycloheximide cs 50.6, Shiga toxin inh 117.8
COC(=O)C1=NOC2(C=C(Br)C(OC)=C(Br)C2=O)C1 (stereo unspecified)	none (no result: RE007 growth inh, Cycloheximide cs, Shiga toxin inh, Tb PYK inh, LmPK inh)
COC(=O)c1ccccc1NC(=O)Cn1c(=O)n(Cc2ccc(C(=O)NCc3ccc4c(c3)OCO4)cc2)c(=O)c2ccccc21	none (no result: RE007 growth inh, Cycloheximide cs, Shiga toxin inh, Giardia FBPA inh, LmPK inh)
COc1ccc(N2CCN(C(=O)COc3ccccc3C#N)CC2)cc1	none (no result: RE007 growth inh, Cycloheximide cs, Shiga toxin inh, Giardia FBPA inh, LmPK inh)
Oc1oc(-c2ccccc2)nc1C=Nc1cccc2ccccc12	Cycloheximide cs 19.7
CCCCNC(=O)/C(C#N)=C/c1ccc2c(c1)OCCO2	Cycloheximide cs 47.4, Shiga toxin inh 50.2
